Source: PubChem (National Center for Advancing Translational Sciences (NCATS))
NPSR antagonist = antagonists of human neuropeptide S receptor cAMP signaling. CHO-NPSR cells, cAMP TR-FRET, antagonist mode. Potency, µM (top dose mostly 38.3 µM), actives largely listed as inhibitors. actives 1% (n = 220,000); also: nearly all actives have a fitted effect of over 50% in size
PKM2 activator = PKM2 (human) enzyme activation. Potency, µM (highest dose often 57.5 µM), usual class: activators. P14618. actives 0.34% (n = 260,000). purified PKM2, Kinase-Glo ATP luminescence, activation; response scale: 0% is enzyme alone, no compound; also: nearly all actives have a fitted effect of over 55% in size
Target sequence (P14618 whole entry, looked up): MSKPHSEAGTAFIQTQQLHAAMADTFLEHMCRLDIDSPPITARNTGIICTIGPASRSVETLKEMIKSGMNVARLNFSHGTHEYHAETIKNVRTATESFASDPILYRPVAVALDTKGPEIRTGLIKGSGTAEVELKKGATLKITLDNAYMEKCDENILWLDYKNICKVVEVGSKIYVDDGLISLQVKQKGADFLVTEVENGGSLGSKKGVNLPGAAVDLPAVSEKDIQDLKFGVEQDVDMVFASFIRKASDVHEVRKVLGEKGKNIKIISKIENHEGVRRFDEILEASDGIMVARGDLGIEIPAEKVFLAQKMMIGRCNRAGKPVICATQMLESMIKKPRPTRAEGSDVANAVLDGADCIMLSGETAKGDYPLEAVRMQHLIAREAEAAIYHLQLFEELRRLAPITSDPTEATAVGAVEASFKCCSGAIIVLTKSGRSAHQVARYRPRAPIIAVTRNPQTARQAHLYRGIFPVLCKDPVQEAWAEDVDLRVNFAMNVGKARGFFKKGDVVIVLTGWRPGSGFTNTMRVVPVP
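hPK-M2, >95% pure; 0.1 mM ADP / 0.5 mM PEP final; imidazole pH7.2 buffer w/ 7 mM MgCl2, 50 mM KCl; 1 h RT; Kinase-Glo lum. Intermediate enzyme activity for dual inhibitor/activator qHTS.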
IL2 activator = IL-2 activation. IL-2 activation reporter assay, cell-based qHTS; stimulated with anti-CD3/CD4/CD28 beads; in transgenic mouse T cells. activation, % (series mostly up to about 46 µM). actives 0.065% (n = 360,000). AID 652025; in the data active = activation above about 50%; inconclusive = mostly about 30% to 49%
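Unstimulated transgenic mouse T cells; 60-min compound exposure; bead-based TCR/CD4/CD28 stimulation; 18 h culture, 37 degrees C; dual fluorescence (EGFP, DsRed) plate cytometry.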
ClpP mod = qHTS Assay for Activators of ClpP. actives 1.9% (n = 340,000). Potency, µM (series often up to 57.5 µM). purified B. subtilis ClpP, FRET peptide cleavage, 20 min. ATP-dependent Clp protease proteolytic subunit (Bacillus subtilis (strain 168)), P80244. AID 651965, 2013; active = well fitted falling curve with a large enough effect; inconclusive = small, poorly fitted or top-dose-only effect; inactive = no such curve, though single readings can be large or run the other way; also: the source files actives as falling curves though it sought activators and does not explain the sign; nearly all actives have a fitted effect of over 65% in size
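ClpP 10 microg/mL final, pH 8 Tris/KCl buffer with BSA, glycerol, Tween-20; compound pinned in; FRET-FV substrate; RT 20 min; Ex320/Em430; ΔFRET vs ADEP 5.8 microM, DMSO, no enzyme.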
Each line names hits and unclear results; the compound was inactive in the other large screens. Only some compounds are listed: those with a hit (about 2% of all), similar ones and a draw of the others. Unless noted, calls follow the shape of the dose curve; as a rule, active = well fitted curve in the direction sought with a large enough effect; inconclusive = small, poorly fitted or top-dose-only effect, or another doubt; inactive = no such curve, though single readings can be large; an effect the other way counts as inactive or inconclusive.

O=[N+]([O-])c1ccc(O)c(-c2nn[nH]n2)c1	ClpP mod 25µM
Cc1ccc(C)c(N(CC(=O)Nc2ccccc2C(=O)NCc2ccco2)S(=O)(=O)c2ccccc2)c1	ClpP mod 35.5µM
Cc1ccc(S(=O)(=O)Nc2ccccc2C(=O)NCC2CCCO2)cc1 (stereo unspecified)	ClpP mod inconclusive (no result: NPSR antagonist)
Nc1c(S(=O)(=O)c2ccccc2)c2nc3ccccc3nc2n1/N=C/c1ccco1	NPSR antagonist inconclusive, ClpP mod 11µM
O=C(NCCNC(=O)c1ccc(Br)o1)c1ccc(Br)o1	none
Cc1ccccc1/C=C1\OC(=O)c2ccccc21	ClpP mod 28µM
CC1CC(C)(C)NC(=S)N1CCCC(=O)Nc1ccc(Br)cc1 (stereo unspecified)	none (no result: PKM2 activator)
COc1cccc(-c2cc3nc(-c4ccccc4)cc(N4CCC5(CC4)OCCO5)n3n2)c1	ClpP mod 16µM
CC(C)Cc1nc2oc3c(NCc4cccnc4)ncnc3c2c2c1CCC2	ClpP mod 18µM
CCCn1c(=O)c2ccccc2n2c(SCC(=O)c3cc(C)n(CC4CCCO4)c3C)nnc12 (stereo unspecified)	none (no result: IL2 activator, ClpP mod)
CCN(CC)c1ccc2c(c1)oc(=O)c1c(Cl)cc(=O)oc12	NPSR antagonist 3.98µM
CCOC(=O)c1[nH]c2ccc(OC)cc2c1NC(=O)CCN1CCc2ccccc2C1	ClpP mod 28µM
Cc1ccc(Nc2c(-c3ccco3)nc3ccc(C)cn23)cc1	ClpP mod 6.3µM (no result: NPSR antagonist, PKM2 activator, IL2 activator)
Cc1cccc(-c2nnn3c2nc(NCCc2ccc(S(N)(=O)=O)cc2)c2ccccc23)c1	ClpP mod 11.2µM
CCOC(=O)c1cc(-c2ccc(F)cc2)n(CCC(=O)NC2CCN(Cc3ccccc3)CC2)c1C	NPSR antagonist inconclusive
CCc1nnc2n1N=C(c1ccccc1)CS2	none (no result: NPSR antagonist, PKM2 activator)
CCN(CC)c1ccc(-c2nn3c(-c4ccccc4OC)nnc3s2)cc1	NPSR antagonist inconclusive, ClpP mod 7.94µM
O=C1CN2Cc3c(ccc(Cl)c3Cl)N=C2N1	none (no result: NPSR antagonist, PKM2 activator)
N#Cc1nc(-c2cccc3ccccc23)oc1NCCN1CCOCC1	ClpP mod 6.3µM
COc1ccc(N=c2oc3c(OC)cccc3cc2C(=O)NCc2ccco2)c(OC)c1	none
CCN(CC)C(=O)Oc1ccc(Br)cc1C(=O)Nc1ccc(F)cc1F	ClpP mod 31.6µM
CCOc1ccc(/C=C2\C(=O)c3ccccc3OC2c2ccccc2)cc1 (stereo unspecified)	NPSR antagonist inconclusive
CC1CCN(C(=O)CSc2ccc(-c3ccc(F)cc3)nn2)CC1	ClpP mod 32µM
CCc1ccc2[nH]c(C(=O)Nc3ccc(F)cc3Br)cc2c1	none (no result: NPSR antagonist, PKM2 activator)
Cc1ccc(C)c(NC(=S)NC(NC(=O)Cc2cccc3ccccc23)C(Cl)(Cl)Cl)c1 (stereo unspecified)	NPSR antagonist 7.9µM
Cc1cc(OC(=O)c2ccc(C(C)(C)C)cc2)c([N+](=O)[O-])c(=O)[nH]1	none (no result: NPSR antagonist, PKM2 activator)
COc1ccc(-c2nc(N3CCCCCC3)sc2C(=O)c2ccccc2)cc1	NPSR antagonist 5µM
CCOc1ccc(N(C(C)=O)c2nc(C)cc(C)c2C#N)cc1	ClpP mod 25µM
Cn1cc(C(C[N+](=O)[O-])c2ccccc2)c2ccccc21 (stereo unspecified)	none (no result: NPSR antagonist, PKM2 activator)
COc1ccc(CC(=O)NCCc2csc(-c3ccc(C(F)(F)F)cc3)n2)cc1	none (no result: NPSR antagonist, PKM2 activator, IL2 activator)
Cc1cc(NC(=O)CSc2nc3ccccc3c(=O)n2CCCC(=O)NCc2ccco2)n[nH]1	none
O=c1/c(=C/c2ccco2)sc2n1CN(c1ccccc1)CN=2	ClpP mod 25µM
Nc1ncnc2c1c(-c1ccc(Oc3ccccc3)cc1)cn2C1CCCC1	NPSR antagonist inconclusive, ClpP mod 28µM (no result: PKM2 activator)
CN(C(=O)COC(=O)c1ccccc1NCCO)C1CCS(=O)(=O)C1 (stereo unspecified)	ClpP mod 20µM (no result: NPSR antagonist, PKM2 activator)
CCCCn1c(NC(=O)c2ccccc2Cl)c(C#N)c2nc3ccccc3nc21	NPSR antagonist 10µM
COc1ccc(OC)c(/C=N/NC(=O)c2csc3ccccc23)c1	NPSR antagonist inconclusive, ClpP mod 32µM
Cc1cccc(S(=O)(=O)c2c(N)n(/N=C/c3cccnc3)c3nc4ccccc4nc23)c1	NPSR antagonist inconclusive
COCCn1c(CN2CC(C)CC(C)C2)nc2c1c(=O)n(C)c(=O)n2C (stereo unspecified)	none
CCCN(C(=O)c1cc2c(=O)[nH]c3ccc(C)cc3c2s1)c1ccc(CC)cc1	none (no result: NPSR antagonist, PKM2 activator, IL2 activator)
CCc1nc2c(OCc3ccccc3C(=O)OC)cccn2c1N(C)C(=O)c1cccs1	none (no result: NPSR antagonist, PKM2 activator)
COC(=O)c1ccccc1NC(=O)Oc1ccc(C(C)C)cc1	ClpP mod 32µM
CS(=O)(=O)N(CC(=O)NC1CCCCC1)c1cccc(Cl)c1	none
COc1cccc(CNC(=O)c2sc3nc[nH]c(=O)c3c2C)c1	ClpP mod 39.8µM (no result: NPSR antagonist, PKM2 activator, IL2 activator)
CCC1(C)Cc2[nH]c(=O)c(C#N)cc2CO1 (stereo unspecified)	none (no result: ClpP mod)
C=CCSc1nnc(CNC(=O)c2ccc(Cl)cc2)n1CC	none
O=[N+]([O-])c1cccc(Cl)c1NCCNS(=O)(=O)c1ccc(Cl)cc1	none
